HT1080NT lethal: kills 2HG-producing HT-1080-NT fibrosarcoma cells. HT-1080-NT fibrosarcoma viability, CellTiter-Glo ATP luminescence, 48 h. Potency, µM (highest dose often 46.1 µM), for the others: at the top dose activity, negative = less viability, actives largely listed as cytotoxic. actives 1.6% (n = 360,000);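 further: NT is the 2HG producing partner of a matched IDH1 knockdown line; potency means the concentration at half of the fitted maximal effect; 0% = DMSO-treated cells and -100% = media-only wells without cells; nearly all actives have a fitted effect of over 55% in size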
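750 cells/well, RPMI + 5% FBS; 2 h settle, compound pin-transfer, 48 h at 37 degrees C. CellTiter-Glo 10 min RT, luminescence. Normalized to DMSO and media-only wells.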
IL-1B inflam inh: blocks inflammasome-driven IL-1 beta release | AID 743279 | activity change, % at 57.5 µM | THP-1 LPS/ATP IL-1B secretion, AlphaLISA, 16 h; active compounds read low | actives 4.7% (n = 360,000); in the data active means activity change below about -50%; inconclusive means mostly about -30% to -49%
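Secreted IL-1B measured by AlphaLISA bead assay after 16 h compound exposure of THP-1 cells; compounds (final up to 57.5 uM) added 1 h before LPS (250 ng/mL) and ATP (1.25 mM) stimulation; lower signal means less secretion.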
DT40 TDP1 CPT: DT40-hTDP1 cell growth loss with CPT | Potency, µM (series often up to 46.2 µM), inactives show at the top dose activity change, negative = growth inhibition, hits mostly inhibitors | chicken DT40 Tdp1-/-;hTDP1 cells + 20 nM CPT, ATP luminescence, 48 h | AID 686979 | actives 12% (n = 420,000); further: potency means the concentration at half of the fitted maximal effect; nearly all actives have a fitted effect of over 55% in size
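Chicken DT40 Tdp1-/- cells complemented with human TDP1, 400 cells/well, exposed to compounds plus 20 nM camptothecin for at least 48 h at 37 C; viability read as ATP content by CellTiter-Glo luminescence.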
DT40 TDP1 no CPT: qHTS for Inhibitors of human tyrosyl-DNA phosphodiesterase 1 (TDP1): qHTS in cells in absence of CPT; DT40 Tdp1-/- hTDP1 cells, no CPT, ATP luminescence, 48 h; Potency, µM (highest dose often 46.2 µM), inactives show at the highest dose activity change, negative = growth inhibition, actives largely listed as inhibitors; actives 15% (n = 420,000); AID 686978, 2013; further: potency means the concentration at half of the fitted maximal effect; nearly all actives have a fitted effect of over 55% in size
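A cellular qHTS used chicken DT40 cells lacking endogenous Tdp1 but carrying stably transfected human TDP1. Compounds were applied without camptothecin, and cell growth kinetics were judged by ATP-dependent luminescence after ≥48 hr.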
HT1080 IDH1KD tx: toxicity to HT-1080 IDH1 knockdown cells (counter line); actives 2% (n = 360,000); AID 686971; HT-1080 IDH1 knockdown viability, ATP luminescence, 48 h; Potency, µM (top dose mostly 46.1 µM), inactives show at the top dose activity, negative = toxicity, actives largely listed as cytotoxic;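 further: potency means the concentration at half of the fitted maximal effect; 0% = DMSO wells and -100% = cell-free medium wells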
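Luminescent ATP read-out (CellTiter-Glo, 10 min at room temperature) after 48 h compound exposure at 37 °C gave viability of IDH1-knockdown HT-1080 cells. Activity was normalised to DMSO and cell-free wells, then fitted as concentration-response curves.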
* = called active by the depositor; ? = inconclusive; . = no result shown; [ ] = another dose, or the depositor's remark. Most compounds without a hit are left out; they make up all but 19% or so of the library. Unless noted, the call rests on the fitted dose curve; in most records, active means well fitted curve in the direction sought with a large enough effect; inconclusive means small, poorly fitted or top-dose-only effect, or another doubt; inactive means no such curve, though single readings can be large; an effect the other way counts as inactive or inconclusive. Unless noted, on the % scale 0 is the no-effect control and ±100 the full control effect.

SMILES	HT1080NT lethal	IL-1B inflam inh	DT40 TDP1 CPT	DT40 TDP1 no CPT	HT1080 IDH1KD tx
COCCN=C1N[C@@H](c2ccc(Br)cc2)C(C(=O)OC)=C(C)N1Cc1ccccc1	23µM*	?	?	?	-29%
Cc1ccc(C(=O)NCC(=O)NCC(=O)OCc2ccc(Cl)cc2)cc1	-8%	-98*	-14%	-8%	-9%
CCSc1nc2sc3c(c2c(=O)n1-c1ccc(C)cc1)CCCC3	.	.	?	8.2µM*	.
CC(C)(O)C#Cc1ccc(CN2CCN(Cc3ccsc3)C(CCO)C2)s1 (stereo not drawn)	0%	23	14%	-28%	2%
Cn1c(N/N=C/c2c[nH]c3ccccc23)nc2ccccc21	?	-98*	?	?	?
COc1cc(/C=N/NC(=O)CCN2CCCCC2)ccc1O	2%	8	14%	-15%	0%
CC(=O)N1CCc2cc(CNC(=O)Nc3ccccc3C(F)(F)F)ccc21	.	.	-16%	-11%	.
COc1cccc(/C=N/Nc2cc(Cl)nc(C)n2)c1O	-6%	14	5%	1%	-2%
Cc1ccccc1C(=O)Nc1ccnn1C1CCN(Cc2cccnc2)CC1	-2%	-6	0%	2%	3%
O=C(C1=C[C@@H](c2ccc(Br)cc2)C[C@@H](OCc2ccc(CO)cc2)O1)N1CCN(Cc2ccc3c(c2)OCO3)CC1	-13%	-25	?	18µM*	?
CCC(=O)Nc1ccc2c(c1)N(C(C)=O)c1ccccc1CC2	2%	-10	-7%	-4%	20%
COc1ccc(Nc2cc(C)nc(-n3nc(C)cc3C)n2)cc1Cl	.	.	0.37µM*	0.15µM*	.
Cc1ccccc1NC(=S)N(CCN1CCCCC1)Cc1ccco1	9%	16	-28%	?	1%
COc1ccc(C(=O)N(Cc2cc(OC)c(OC)c(OC)c2)C2CCS(=O)(=O)C2)cc1Cl (stereo not drawn)	.	.	-11%	-13%	.
CCOC(=O)C1(CCOc2ccccc2)CCN(Cc2nccn2CC)CC1	-1%	-4	?	?	-2%
COc1cccc2c1cc1c(=O)n(CC(=O)NCc3ccc(N(C)C)cc3)nc(C)n12	.	.	1%	-10%	.
C#CCn1c(=NC(=O)c2cccs2)sc2cccc(OCC)c21	-6%	43	-25%	21µM*	9%
O=C1Cc2ccccc2Sc2c(OCCN3CCCCC3)cccc21	-1%	-72*	?	?	-5%
O=C(CN1CCN(c2ccccc2F)CC1)NC(=O)NC1CCCCC1	-3%	-1	?	?	-2%
C#CCn1c(=NC(=O)c2ccc(Cl)s2)sc2cccc(OC)c21	-1%	35	?	?	10%
Cc1ccccc1Cn1nc(C)c(NC(=O)c2noc3c2CCc2ccccc2-3)c1C	13%	-6	21µM*	13µM*	-5%
COc1cccc(NC(=O)CSc2nc3c(c(=O)n2C)SC(C)C3)c1 (stereo not drawn)	0%	16	?	?	-1%
Cc1cccc(NC(=O)CNC(=O)c2ccc(-n3cncn3)c([N+](=O)[O-])c2)c1C	2%	-19	11%	-9%	1%
COC(=O)c1cc(=O)n(Cc2cccs2)c(=Nc2ccc(F)cc2)s1	?	-4	?	21µM*	?
COC(=O)c1sccc1S(=O)(=O)N1CCN(c2cccc(C)c2C)CC1	.	.	?	23µM*	.
SMILES	HT1080NT lethal	IL-1B inflam inh	DT40 TDP1 CPT	DT40 TDP1 no CPT	HT1080 IDH1KD tx
O=C(COc1ccccc1-c1nc(-c2ccccc2)no1)Nc1cccc([N+](=O)[O-])c1	.	.	2.6µM*	?	.
Cc1ccc(C(=O)NC(=S)Nc2ccc(CN3CCOCC3)cc2)cc1	-7%	-29	21µM*	?	-1%
O=C(NC(C(=O)N/N=C/c1ccccc1)c1n[nH]c(=O)c2ccccc12)c1ccccc1 (stereo not drawn)	-20%	7	-5%	0%	-13%
COc1ccc(N2CCN(C(=O)c3cc4c(C)nc5ccccc5c4o3)CC2)cc1	-12%	0	16µM*	9.2µM*	1%
Cc1ccc(-c2cc(C(=O)NCc3ccccn3)c3ccccc3n2)cc1	-12%	-19	?	16µM*	-21%
COc1cccc(CN2CCCC(C(=O)c3ccc4c(c3)OCO4)C2)c1O (stereo not drawn)	-3%	-24	-14%	0%	-2%
COc1ccc(NC(=S)N2CCC(C(=O)c3ccc(Cl)cc3)CC2)cc1	8%	8	6%	11%	5%
CN(C)S(=O)(=O)c1ccc(F)c(C(=O)Nc2ccccc2C(=O)NC2CC2)c1	0%	7	6%	?	-3%
CN=C1S/C(=C\c2cccc(Cl)c2Cl)C(=O)N1C	11%	-29	-17%	-22%	11%
O=C1CCC2c3[nH]c4ccccc4c3CCN12 (stereo not drawn)	3%	?	-11%	-30%	-9%
COc1ccc(-c2csc(NC(=O)Cc3ccccc3F)n2)cc1OC	-24%	-64*	?	26µM*	-28%
COc1ccc(C(=O)O)cc1NC(=S)NC(=O)/C=C/c1ccc(C(C)C)cc1	?	-66*	23%	-13%	-19%
CCn1cc([N+](=O)[O-])c(C(=O)N2N=C(c3cccc4ccccc34)CC2c2ccccc2O)n1 (stereo not drawn)	?	?	?	13µM*	18µM*
Cc1cccc(CSc2ncnc3ccccc23)c1	-12%	1	-25%	?	?
Cc1ccc2cc(C3CC(c4ccco4)=NN3C(=O)CCC(=O)O)c(Cl)nc2c1 (stereo not drawn)	17%	-5	?	16µM*	12%
O=C(Nc1ccc(F)cc1)Nc1nnc(COc2ccccc2F)s1	?	-166*	15µM*	16µM*	15µM*
CCn1nccc1C(=O)Nc1cc(Cl)ccc1Cl	-1%	-55*	-2%	-6%	2%
CC(=O)c1ccc(NC(=O)c2cnn(-c3cccc(F)c3)c2-n2cccc2)cc1	.	.	?	23µM*	.
COc1cc(CNCCN2CCOCC2)ccc1OCc1cccc(Cl)c1	?	?	?	16µM*	?
NS(=O)(=O)c1ccc(CCNc2ccccc2[N+](=O)[O-])cc1	-7%	?	-17%	-30%	-9%
Cc1cccc(NCc2nc3ccccc3n2Cc2ccccc2)c1	-19%	-26	15µM*	?	?
CCOC(=O)C1(C)CCN1C(=O)COc1ccc(C(C)(C)C)cc1 (stereo not drawn)	0%	33	21µM*	21µM*	-12%
Cc1ccccc1OCCC(=O)OCC(=O)Nc1ccc(N2CCOCC2)cc1	1%	-62*	16µM*	?	-27%

Source: PubChem (National Center for Advancing Translational Sciences (NCATS))
